# tim23-1 inh: growth inhibitors of tim23-1 mutant yeast. inhibition, % at 20 µM. S. cerevisiae tim23-1 growth, BacTiter-Glo luminescence, 24 h. hit rate 1.3% among 330,000;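 active = growth inhibition of the mutant yeast at or above 50%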;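 also: temperature-sensitive mutant grown at 25 °C; plate controls were DMSO-treated mutant yeast for no effect and medium wells lacking yeast for full effect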
# CR mimetic SO: lowers age-related superoxide in aged yeast cells | hit rate 0.18% among 330,000 | AID 2690 | superoxide response (% of plate mean), % at 10 µM | S. cerevisiae aged cells, superoxide DHE fluorescence; stronger effect = lower value;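 active = superoxide response under a set limit, about three screen SD below normal, cut at about 65% in these data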;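 also: yeast aged for seven days with compound at 30 °C before DHE staining; 100% = average MFI of all compound-treated wells on the plate with controls excluded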
# TIM10 inh: growth inhibitors of TIM10 yeast strain; hit rate 1.4% among 330,000; inhibition, % at 10 µM; AID 463195; S. cerevisiae TIM10 strain growth, BacTiter-Glo luminescence, 24 h;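 active = inhibition of 40% or more at the single tested concentration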;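 also: wild-type TIM10 isogenic control strain grown at permissive 25 °C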
# NLRP3 yeast inh: inhibitors of NALP3 inflammasome in yeast | AID 2825 | Yeast reconstituted NLRP3/ASC/caspase-1, beta-gal luminescence, 24 h | hit rate 0.39% among 330,000 | inhibition, % at 10 µM;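 active = inhibition of 50% or more; inactive = inhibition below 50%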;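 also: plate controls were induced DMSO wells for no effect and uninduced yeast grown without galactose for full effect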
# tim10-1 inh: tim10-1 yeast growth inhibition | S. cerevisiae tim10-1 ts strain growth, BacTiter-Glo, 24 h | inhibition, % at 20 µM | AID 463190 | hit rate 2.2% among 330,000;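 active = inhibition of at least 40%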;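 also: mutant grown at 25 °C; 0% = DMSO wells with yeast and 100% = wells holding no yeast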
# tim23-1 confirm: confirmation of tim23-1 mutant yeast growth inhibitors; shares compounds with tim23-1 inh; S. cerevisiae tim23-1 growth, BacTiter-Glo luminescence, 24 h; inhibition, % at 20 µM; hit rate 83% among 4,400; AID 463218;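 active = inhibition above about 39% in either of two replicate wells at 20 µM, limit read from the data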;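 also: temperature-sensitive tim23-1 mutant grown at 25 °C; 0% = DMSO wells with yeast and 100% = medium wells without yeast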
# The depositor's hits bear a star; · = no result given. Only some compounds are listed: those with a hit (about 3.8% of all), similar ones and a draw of the others.
SMILES,tim23-1 inh,CR mimetic SO,TIM10 inh,NLRP3 yeast inh,tim10-1 inh,tim23-1 confirm
COC(=O)[C@]1(C)CCC[C@@]2(C)C3CC[C@@]4(C)C[C@]3(CCC21)CC4=NO (stereo partly specified),52*,111,24,26,18,46*
COc1ccc2c(c1)CCc1sc(NC(=O)c3ccc(C)cc3)nc1-2,-9,109,-10,18,-11,·
O=C(CSc1cccc[n+]1[O-])CSc1cccc[n+]1[O-],71*,102,-19,7,5,61*
Cc1c(NC(=O)C23CC4CC(CC(C)(C4)C2)C3)c(=O)n(-c2ccccc2)n1C,3,96,15,-4,10,·
O=C(Nc1nccs1)c1ccc(Br)s1,64*,106,31,50,33,52*
CCN(CC)S(=O)(=O)c1ccc(OCC(=O)NC(=O)c2ccccc2OC)c([N+](=O)[O-])c1,-13,100,3,22,6,·
CCN(CC)c1ccc2c(C)c(Cl)c(=O)oc2c1,50*,89,27,26,9,53*
O=C(N/N=C/c1ccc(Br)s1)c1c[nH]c2ccccc12,55*,114,2,1,-14,46*
CCOc1ccc(NCc2cc3c(C(C)(C)C)nn(-c4ccccc4)c3[nH]c2=O)cc1,58*,96,32,46,22,55*
Cc1cnc(NC(=O)c2cc3c(s2)CCCC3)s1,55*,105,28,35,26,47*
Cc1c(OCC(=O)OC(C)(C)C)ccc2c3c(c(=O)oc12)CCC3,20,96,20,19,13,·
Cn1c2ccccc2c(=O)c2c(=O)n(C3CCCCC3)c(-c3ccco3)nc21,51*,94,-7,48,28,49*
CCCCNC(=O)C(C1CCCCC1)N(CCN(C)C)C(=O)CCCN1C(=O)NC(c2ccc(-c3ccccc3)cc2)C(C(=O)OCc2ccccc2)=C1C (stereo unspecified),51*,92,5,·,29,31
O=C(NCc1ccccc1)C1CCN(S(=O)(=O)c2ccc(Cl)cc2)CC1,3,109,18,-4,19,·
Cc1cc2oc(=O)cc(-c3ccccc3)c2c(C)c1-c1ccc(O)cc1,61*,96,2,·,21,48*
CCOC(=O)c1cnc2c(C(F)(F)F)cccc2c1N1CCN(C)CC1,7,102,-12,10,12,·
COc1ccc(C(C[N+](=O)[O-])c2c(C)[nH]n(-c3ccccc3)c2=O)cc1 (stereo unspecified),76*,98,10,20,21,67*
COc1ccc2nc(C)cc(N3CCC(C(N)=O)CC3)c2c1,-4,111,-8,-8,11,·
COc1ccc(C)cc1Nc1nc(N)c2ccccc2n1,0,92,15,40,-10,·
COc1ccc(-c2cc(-c3ccccc3)n[nH]2)c(O)c1,69*,100,4,29,10,57*
CC(C)Cn1c(CCC(N)=O)nnc1SC(C)C(=O)Nc1ccc2c(c1)OCO2 (stereo unspecified),21,83,1,6,15,·
CCCCCCCCCCCC1=C(O)C(=O)C=C(O)C1=O,·,91,·,·,·,·
Clc1ccc(-c2nnc3sc(-c4ccc(Br)o4)nn23)cc1,-5,104,-29,6,-29,·
COc1ccc(C(=O)N/N=C/c2ccc(OC)c(COc3ccc(F)cc3F)c2)cc1,55*,103,20,2,9,40*
CCN(CC)c1ccc(C(=O)Nc2ccccc2)cc1[N+](=O)[O-],33,101,-7,45,-24,·
SMILES,tim23-1 inh,CR mimetic SO,TIM10 inh,NLRP3 yeast inh,tim10-1 inh,tim23-1 confirm
C(=C\c1ccccc1)/C=N/Nc1nc2ccccc2[nH]1,51*,69,19,18,15,48*
COc1ccc(CCC(=O)Nc2cccc(Cl)c2)cc1,59*,109,33,29,11,65*
COc1ccccc1[C@H]1C(c2cccc(Cl)c2)=NN(c2ccccc2)[C@@H]1CO,56*,114,12,·,20,40*
CCCCCCCCO,-5,79,1,-4,-13,·
COc1cccc(NC(=O)c2cc3cccc(OC)c3o/c2=N\O)c1,58*,83,11,1,16,47*
Cc1nc(-c2ccc(NC(=O)c3ccccc3)cc2)cs1,54*,104,22,39,-2,53*
CCOc1ccc(S(=O)(=O)N2CCCC(C(=O)N3CCN(c4ccccc4)CC3)C2)cc1 (stereo unspecified),23,107,-7,8,18,·
CC1=CC(=NOC(=O)/C=C/c2ccccc2)C=C(C)C1=O,70*,97,29,-10,37,53*
COC(=O)c1cccc(NC(=O)c2ccc(OC)c(Cl)c2)c1,57*,110,15,26,11,48*
Cc1ccc(S(=O)(=O)n2nc(-c3ccc(Cl)cc3)nc2NCc2ccco2)cc1,27,99,18,7,25,·
CN1C(=O)C(=O)/C(=C(/O)c2ccc(Br)cc2)C1c1ccc(F)cc1 (stereo unspecified),-2,103,-13,7,-5,·
O=C(/C=C/c1ccccc1Cl)OCC(=O)c1ccc[nH]1,53*,118,11,5,7,45*
COc1ccc(N(CC(=O)Nc2ccc(C)c(F)c2)S(=O)(=O)c2c(C)noc2C)cc1,6,86,14,-3,12,·
Cc1cc2c3c(c1C)C(=O)C(=O)N3C(C)(C)CC2C (stereo unspecified),36,107,19,9,35,·
C[C@@H]1COC(=O)CCC/C=C\C[C@@H](CC(=O)N(CCO)Cc2ccccc2)C(=O)N1,-5,103,-8,9,-8,·
Cc1nn(-c2ccc(Cl)c(Cl)c2Cl)c(=O)c2ccccc12,54*,88,8,40,40,46*
CS/C(=N\S(=O)(=O)c1ccc(Cl)cc1)c1ccccc1,57*,100,36,6,23,36
c1ccc(C(CN2CCOCC2)c2ccccc2)cc1,-5,121,-3,2,9,·
CCOc1ccc(NC(=O)c2c3c(nc4ccccc24)CCC3)cc1,-5,101,-6,11,-11,·
COc1ccc2[nH]cc(CCNC(=O)Cc3ccc(Cl)cc3)c2c1,-14,94,3,3,5,·
Brc1ccc(-c2ccc(C3Nc4cccc5cccc(c45)N3)o2)cc1,29,86,1,28,28,·
COc1ccc(NC(=S)NC2CC3CCC2C3)c(OC)c1 (stereo unspecified),63*,108,26,2,22,11
O=C(NC(=S)NCCCN1CCOCC1)c1ccc([N+](=O)[O-])cc1,-12,120,-5,10,-9,·
COc1cc2c(cc1OC)CN(C(=O)C1CCCN1S(=O)(=O)c1ccc(C)cc1)CC2 (stereo unspecified),6,93,1,5,19,·
